Measurements reported in PubChem BioAssay (Tox21).
Results filed as inconclusive are left out. Active and inactive are the calls of the source. Calls follow the shape of the full dose curve.

Key:
[1] = biological target: Acetylcholinesterase (Homo sapiens) (UniProt P22303); assay: Acetylcholinesterase (AChE) small molecule antagonists: colormetric cell-based qHTS assay (AID 1347395); also: nearly all actives have a fitted effect of over 30% in size
In short: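 Homogeneous whole-cell format. SH-SY5Y cells seeded overnight, dosed with compound (30 min, 37 C, 5% CO2), then given DTNB/acetylthiocholine cocktail for 90 min at 37 C; colorimetric signal.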

[2] = biological target: Acetylcholinesterase (Homo sapiens) (UniProt P22303); assay: Acetylcholinesterase (AChE) small molecule antagonists: enzyme-based qHTS assay (AID 1347397); conditions: Potency: AChE enzyme activity inhibition; outcome: AChE enzyme activity inhibition; also: nearly all actives have a fitted effect of over 55% in size
In short: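 Compound or DMSO vehicle was pin-transferred onto recombinant human AChE (50 mU/mL as dispensed) and left 30 min at room temperature. Acetylthiocholine with DTNB then started the reaction, read colorimetrically 10 min later.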

[3] = biological target: Acetylcholinesterase (Homo sapiens) (UniProt P22303); assay: Acetylcholinesterase (AChE) small molecule antagonists: fluorescence cell-based qHTS assay (AID 1347398); conditions: Potency: AChE activity; outcome: AChE activity; also: nearly all actives have a fitted effect of over 50% in size
In short: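 Using neuroblastoma SH-SY5Y cells as the enzyme source, test chemicals are preincubated 30 min at 37 C; AChE-driven acetylthiocholine cleavage is then quantified by thiocholine-dependent Thiolite Green fluorescence after 40 min at room temperature.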

[4] = biological target: Acetylcholinesterase (Homo sapiens) (UniProt P22303); assay: Acetylcholinesterase (AChE) small molecule antagonists: enzyme-based qHTS assay with human liver microsomes (AID 1347399); conditions: Potency: qHTS inhibition; outcome: qHTS inhibition; also: nearly all actives have a fitted effect of over 60% in size
In short: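 Recombinant human AChE (50 mU/mL in the enzyme mix) and human liver microsomes (0.25 mg/mL final) were preincubated with compound and NADPH (0.25 mg/mL final) for 30 min at 37 C. Acetylthiocholine/DTNB was then added; thiocholine was read colorimetrically after 10 min at room temperature.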
% is scaled to controls: 0 for no effect and ±100 for the full control effect.

Sequence of Acetylcholinesterase (Homo sapiens) (P22303 whole entry, looked up): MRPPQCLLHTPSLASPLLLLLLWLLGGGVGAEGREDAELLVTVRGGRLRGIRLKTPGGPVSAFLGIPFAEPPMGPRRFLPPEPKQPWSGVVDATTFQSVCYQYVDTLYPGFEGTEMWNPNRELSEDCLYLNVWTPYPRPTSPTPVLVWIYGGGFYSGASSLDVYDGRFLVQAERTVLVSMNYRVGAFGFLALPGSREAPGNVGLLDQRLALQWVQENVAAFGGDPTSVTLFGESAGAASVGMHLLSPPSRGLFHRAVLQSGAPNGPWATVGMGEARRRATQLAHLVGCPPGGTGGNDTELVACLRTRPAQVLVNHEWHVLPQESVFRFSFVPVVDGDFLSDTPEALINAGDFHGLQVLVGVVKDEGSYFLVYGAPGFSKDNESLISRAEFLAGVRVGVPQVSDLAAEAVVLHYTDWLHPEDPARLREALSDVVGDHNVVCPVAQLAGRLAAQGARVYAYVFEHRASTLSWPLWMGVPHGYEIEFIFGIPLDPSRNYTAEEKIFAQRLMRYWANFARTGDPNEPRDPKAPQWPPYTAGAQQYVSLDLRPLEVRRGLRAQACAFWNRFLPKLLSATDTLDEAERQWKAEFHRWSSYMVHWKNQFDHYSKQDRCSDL

Cc1cccn2c(=O)c(-c3nnn[nH]3)cnc12
inactive: activity, negative = inhibition [1] -0.311% [at 23.6 µM] | activity change, negative = inhibition [2] -2.02% [at 23.6 µM] | activity change, negative = inhibition [3] -17.5% [at 23.8 µM] | activity change, negative = inhibition [4] -5.01% [at 23.6 µM]

c1ccc(CN(CC2=NCCN2)c2ccccc2)cc1
inactive: Potency [1] | Potency [2] | Potency [3] | Potency [4]

CO[Si](C)(OC)OC
inactive: Potency [1] | Potency [2] | Potency [3] | Potency [4]

CC(=O)C=O
inactive: Potency [1] | Potency [2] | Potency [3] | Potency [4]

O=S(=O)(O)c1ccc(Nc2nc(Nc3ccc(/C=C/c4ccc(Nc5nc(Nc6ccc(S(=O)(=O)O)cc6)nc(N(CCO)CCO)n5)cc4S(=O)(=O)O)c(S(=O)(=O)O)c3)nc(N(CCO)CCO)n2)cc1
inactive: Potency [1] | Potency [2] | Potency [3] | Potency [4]

Nc1cc(C(=O)O)c(O)c(S(=O)(=O)O)c1
inactive: Potency [1] | Potency [2] | Potency [3] | Potency [4]

COc1ccc(C(=O)c2ccc(OC)cc2O)c(O)c1
inactive: Potency [1] | Potency [2] | Potency [3] | Potency [4]

CN1CCN(C2=Nc3ccccc3Sc3ccc(Cl)cc32)CC1
inactive: Potency [1] | Potency [2] | Potency [3] | Potency [4]

CCc1cccc(CC)c1NC(=O)C(=O)O
inactive: Potency [1] | Potency [2] | Potency [3] | Potency [4]

CCOC(=O)[C@H](CCc1ccccc1)N[C@@H](C)C(=O)N1[C@H](C(=O)O)C[C@@H]2CCC[C@@H]21
inactive: Potency [1] | Potency [2] | Potency [3] | Potency [4]

COc1ccc(-c2coc3cc(O)ccc3c2=O)cc1
inactive: Potency [1] | Potency [2] | Potency [3] | Potency [4]

O=Cc1cccc(Br)c1
inactive: Potency [1] | Potency [2] | Potency [3] | Potency [4]

COCc1ccc(COC)cc1
inactive: Potency [1] | Potency [2] | Potency [3] | Potency [4]

CCN(CC)CCNC(C(=O)OCCC(C)C)c1ccccc1 (stereo unspecified)
inactive: Potency [1] | Potency [2] | Potency [3] | Potency [4]

O=C(c1ccco1)N1CCNCC1
inactive: Potency [1] | Potency [2] | Potency [3] | Potency [4]

CC(O)C1CCCCC1 (stereo unspecified)
inactive: Potency [1] | Potency [2] | Potency [3] | Potency [4]

C=CC(=O)OCCOCC(CC)(COCCOC(=O)C=C)COCCOC(=O)C=C
inactive: Potency [1] | Potency [2] | Potency [3] | Potency [4]

Nc1ccccc1O
inactive: Potency [1] | Potency [2] | Potency [3] | Potency [4]

CCSCC
inactive: Potency [1] | Potency [2] | Potency [3] | Potency [4]

NS(=O)(=O)c1cc2c(cc1Cl)NC(C(Cl)Cl)NS2(=O)=O (stereo unspecified)
inactive: Potency [1] | Potency [2] | Potency [3] | Potency [4]

C=CC(=O)[O-].C=CC(=O)[O-].[Zn+2]
inactive: Potency [1] | Potency [2] | Potency [3] | Potency [4]

C/C(=N\[Si](C)(C)C)O[Si](C)(C)C
inactive: Potency [1] | Potency [2] | Potency [3] | Potency [4]

O=Cc1cc(O)ccc1Br
inactive: Potency [1] | Potency [2] | Potency [3] | Potency [4]

CCCCCCCCCCCCCCCCCO
inactive: activity, negative = inhibition [1] 0.97% [at 23.6 µM] | activity change, negative = inhibition [2] -1.09% [at 23.6 µM] | activity change, negative = inhibition [3] 0.561% [at 23.8 µM] | activity change, negative = inhibition [4] 3.32% [at 23.6 µM]

O=C(O)/C=C/c1ccccc1
inactive: Potency [1] | Potency [2] | Potency [3] | Potency [4]

CCCCCCCCCCCCCCCS(=O)(=O)Oc1ccccc1
inactive: Potency [1] | Potency [2] | Potency [3] | Potency [4]

CC1(C)[C@@H](O)CC[C@]2(C)[C@H]3C(=O)C=C4[C@@H]5C[C@@](C)(C(=O)O)CC[C@]5(C)CC[C@@]4(C)[C@]3(C)CC[C@@H]12
inactive: Potency [1] | Potency [2] | Potency [3] | Potency [4]

COC(=O)CC(C)=O
inactive: Potency [1] | Potency [2] | Potency [3] | Potency [4]

Cc1onc(-c2c(Cl)cccc2Cl)c1C(=O)N[C@@H]1C(=O)N2[C@@H]1SC(C)(C)[C@@H]2C(=O)O
inactive: Potency [1] | Potency [2] | Potency [3] | Potency [4]

CCOC(=N)CC(=O)OCC
inactive: Potency [1] | Potency [2] | Potency [3] | Potency [4]

CC(CO)CO
inactive: Potency [1] | Potency [2] | Potency [3] | Potency [4]

CCCCOC(=O)CCCCCCCC(=O)OCCCC
inactive: Potency [1] | Potency [2] | Potency [3] | Potency [4]

OC1CCC(C2CCCCC2)CC1 (stereo unspecified)
inactive: Potency [1] | Potency [2] | Potency [3] | Potency [4]

C[C@H](N)C(=O)N[C@@H](C)C(=O)NC1[C@H]2CN(c3nc4c(cc3F)c(=O)c(C(=O)O)cn4-c3ccc(F)cc3F)C[C@@H]12 (stereo partly specified)
inactive: outcome [1] | outcome [2] | outcome [3] | outcome [4]

CC(N=C(NC#N)Nc1ccncc1)C(C)(C)C (stereo unspecified)
inactive: Potency [1] | Potency [2] | Potency [3] | Potency [4]

c1coc(Cn2cccc2)c1
inactive: Potency [1] | Potency [2] | Potency [3] | Potency [4]

C#C[C@]1(O)CC[C@H]2[C@@H]3CCc4cc(OC5CCCC5)ccc4[C@H]3CC[C@@]21C
inactive: Potency [1] | Potency [2] | Potency [3] | Potency [4]

C[C@H](CCC(=O)NCC(=O)O)[C@H]1CC[C@H]2[C@@H]3[C@H](O)C[C@@H]4C[C@H](O)CC[C@]4(C)[C@H]3C[C@H](O)[C@]12C
inactive: Potency [1] | Potency [2] | Potency [3] | Potency [4]

Cc1ccnc2ccccc12
inactive: Potency [1] | Potency [2] | Potency [3] | Potency [4]

CCC=CC#N
inactive: Potency [1] | Potency [2] | Potency [3] | Potency [4]

CCCCCCCCC(CO)CCCCCC (stereo unspecified)
inactive: Potency [1] | Potency [2] | Potency [3] | Potency [4]

CC(COc1ccccc1)NN (stereo unspecified)
inactive: Potency [1] | Potency [2] | Potency [3] | Potency [4]

COCc1nnc(-c2ccc[n+]([O-])c2)n1-c1c(Cl)c(Cl)cc2[nH]c(=O)c(=O)[nH]c12
inactive: Potency [1] | Potency [2] | Potency [3] | Potency [4]

O=C(OCCN1CCOCC1)c1cccnc1Nc1cccc(C(F)(F)F)c1
inactive: Potency [1] | Potency [2] | Potency [3] | Potency [4]
